# High-throughput results deposited in PubChem BioAssay by National Center for Advancing Translational Sciences (NCATS).
# This is a sample that favours compounds with a hit; in the whole collection about 21% have one here.
# RORgamma inh – blocks mouse ROR gamma transcriptional activity. Potency, µM (titrated, usually from 53.6 µM), for inactives: at the highest dose activity change, negative = inhibition, most hits filed as inhibitors. 310,000 tested, 5.4% active. P51450. Drosophila S2 Gal4-RORgamma UAS-luciferase reporter, 20 h; note: potency is the fitted concentration of half-maximal effect; nearly all actives have a fitted effect of over 60% in size
# Target sequence (P51450 whole entry, looked up, the tested form may be a part): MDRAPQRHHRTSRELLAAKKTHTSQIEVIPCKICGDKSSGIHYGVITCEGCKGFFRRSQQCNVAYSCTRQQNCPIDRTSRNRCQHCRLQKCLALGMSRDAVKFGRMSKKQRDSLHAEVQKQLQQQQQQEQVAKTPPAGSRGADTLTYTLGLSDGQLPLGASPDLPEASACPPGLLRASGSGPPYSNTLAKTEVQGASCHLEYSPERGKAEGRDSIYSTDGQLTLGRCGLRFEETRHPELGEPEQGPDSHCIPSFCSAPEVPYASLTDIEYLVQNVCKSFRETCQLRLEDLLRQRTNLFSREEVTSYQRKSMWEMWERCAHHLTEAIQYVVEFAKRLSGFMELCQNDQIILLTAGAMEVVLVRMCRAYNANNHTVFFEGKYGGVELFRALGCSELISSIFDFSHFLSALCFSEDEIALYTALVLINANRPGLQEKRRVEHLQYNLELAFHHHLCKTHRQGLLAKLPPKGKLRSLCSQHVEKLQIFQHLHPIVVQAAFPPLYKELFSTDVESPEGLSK
#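 ROR gamma transcriptional activity was tracked as Gal4-UAS luciferase output in stably transfected Drosophila Schneider cells, with compound added 1 hr before 700 uM copper sulfate induction and a 20 hr ambient-temperature incubation.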
# ELG1 repair inh – inhibitors of ELG1-dependent DNA repair in HEK293T cells; AID 504467; 330,000 tested, 2.3% active; Potency, µM (top dose mostly 46.1 µM), for the others: at the highest dose activity change, negative = inhibition, hits mostly inhibitors; HEK293T ELG1-luciferase reporter, luminescence, 16 h; DNA damage induced by 5-fluorouridine; note: potency is the fitted concentration of half-maximal effect; nearly all actives have a fitted effect of over 55% in size
#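 Quantitative HTS, concentration-response format. 2,000 cells/well co-treated with 5-fluorouridine and compound, 16 hr in 5% CO2 at 37 °C; ONE-Glo luminescence read after 30 min.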
# TDP1 cell CPT – growth inhibition of DT40 Tdp1-/-;hTDP1 cells with camptothecin (screen for TDP1 inhibitors). chicken DT40 Tdp1-/-;hTDP1 cells + 20 nM CPT, ATP luminescence, 48 h. Potency, µM (series often up to 46.2 µM), without a hit: at the top dose activity change, negative = growth inhibition, most hits filed as inhibitors. 420,000 tested, 12% active. AID 686979; note: potency is the fitted concentration of half-maximal effect; nearly all actives have a fitted effect of over 55% in size
#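 Chicken DT40 Tdp1-/- cells complemented with human TDP1, 400 cells/well, exposed to compounds plus 20 nM camptothecin for at least 48 h at 37 C; viability read as ATP content by CellTiter-Glo luminescence.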
# DT40 TDP1 no CPT – qHTS for Inhibitors of human tyrosyl-DNA phosphodiesterase 1 (TDP1): qHTS in cells in absence of CPT | Potency, µM (highest dose often 46.2 µM), for inactives: top-dose activity change, negative = growth inhibition, usual class: inhibitors | 420,000 tested, 15% active | DT40 Tdp1-/- hTDP1 cells, no CPT, ATP luminescence, 48 h; note: potency is the fitted concentration of half-maximal effect; nearly all actives have a fitted effect of over 55% in size
#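 Luminescent ATP content (CellTiter-Glo) served as the growth readout. Knockout chicken DT40 cells expressing human TDP1 were exposed to compounds without camptothecin for a minimum 48 hr at 37 °C.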
# VP16 counter – inhibits Gal4-VP16 luciferase reporter, ROR gamma counter-screen; Drosophila S2 Gal4-VP16 UAS-luciferase, luminescence, 20 h; 310,000 tested, 3.5% active; Potency, µM (doses to about 53.6 µM), without a hit: top-dose activity, negative = inhibition, hits mostly inhibitors;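 note: Gal4-VP16 expression switched on by copper sulfate through the metallothionein promoter; potency is the fitted concentration of half-maximal effect; nearly all actives have a fitted effect of over 50% in size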
# IL-1B inflam inh – inflammasome signaling inhibition, IL-1 beta readout | THP-1 LPS/ATP IL-1B secretion, AlphaLISA, 16 h; active compounds read low | activity change, % at 57.5 µM | 360,000 tested, 4.7% active | AID 743279; in the data active = activity change below about -50%; inconclusive = mostly about -30% to -49%
#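 Secreted IL-1B measured by AlphaLISA bead assay after 16 h compound exposure of THP-1 cells; compounds (final up to 57.5 uM) added 1 h before LPS (250 ng/mL) and ATP (1.25 mM) stimulation; lower signal means less secretion.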
# The depositor's hits bear a star; u = inconclusive; x = not tested or not shown; ! = not active in a repeat; [ ] = dose if it differs, or a comment. Unless noted, calls come from the whole dose curve; as a rule, active = well fitted curve in the direction sought with a large enough effect; inconclusive = small, poorly fitted or top-dose-only effect, or another doubt; inactive = no such curve, though single readings can be large; an effect the other way counts as inactive or inconclusive. % is set by controls: 0 for no effect and ±100 for the full control effect.
SMILES,RORgamma inh,ELG1 repair inh,TDP1 cell CPT,DT40 TDP1 no CPT,VP16 counter,IL-1B inflam inh
Nc1nc(-c2ccccc2)c(-c2ccc([N+](=O)[O-])cc2)s1,34.4%,u,u,u,-0.4%,0.0
COC(=O)c1cccc(C(=O)NCc2nc(-c3ccccc3NC(C)=O)oc2C)c1,x,x,5.0%[9.04 µM],-13.9%,x,x
CC[C@H](C)[C@H]1O[C@]2(CC[C@@H]1C)C[C@@H]1C[C@@H](C/C=C(\C)[C@H](O[C@@H]3C[C@H](OC)[C@H](O[C@@H]4C[C@H](OC)[C@@H](O)[C@H](C)O4)[C@H](C)O3)[C@@H](C)/C=C/C=C3\CO[C@@H]4[C@H](O)C(C)=C[C@@H](C(=O)O1)[C@]34O)O2,5.7%[10 µM],x,x,x,u,x
CCc1nnc2c(N3CCN(c4cccc(C)c4)C(C)C3)nc3ccccc3n12 (stereo unspecified),x,x,20.6µM*,u,x,x
COc1ccc(-c2ccc3ccccc3n2)cc1,u,u,9.3%,2.8%,u,92.6
O=C(CCC1CCCN(C(=O)c2cc3ccccc3o2)C1)NCc1ccc(F)c(F)c1 (stereo unspecified),x,x,16.4µM*,16.4µM*,x,0.0
CCCCCC(CC)COC(=O)CC(C(=O)OCC(CC)CCCC)S(=O)(=O)O (stereo unspecified),-26.8%,x,x,x,-5.4%,x
COc1ccc(NC(=O)CC2C(=O)N(c3cccc(C)c3)C(=O)N2Cc2cccnc2)cc1 (stereo unspecified),x,x,u,-17.7%,x,x
CCn1cc(/C=N\NC(=O)c2cc(-c3ccccc3OC)nc3ccccc23)c(C)n1,u,u,u,16.4µM*,u,-1.9
COc1ccc2c(c1)c1c(c(=O)n(-c3ccccc3C)c(=O)n1CC(=O)Nc1c(C)cccc1C)n2C,x,x,7.31µM*,9.2µM*,x,x
CCCc1cc(C(=O)Nc2ccc(C(=O)c3ccc(C)cc3)cc2)n(C)n1,u,u,14.6µM*,u,5.5%,-62.5*
COC(=O)C1C(O)CC[C@@H]2CN3CCc4c([nH]c5ccccc45)C3C[C@@H]12 (stereo partly specified),4.0%,x,12.8%,-0.2%,2.7%,x
S=C(Nc1ccccc1Cl)N1CCCCCC1,-24.9%,12.3%,-18.8%,-14.3%,18.3%,0.0
COc1cc(CNC(=O)c2cc(-c3ccc(OC)cc3C)n[nH]2)cc(OC)c1,x,x,u,-11.1%,x,-22.3
CC1=C(C(=O)Nc2ccccc2)C(c2ccccc2Cl)n2ncc(C(=O)Nc3cccc(C)c3)c2N1 (stereo unspecified),x,x,u,18.4µM*,x,x
O=C1COc2ccc(C(=O)COC(=O)CCc3ccc(S(=O)(=O)N4CCOCC4)cc3)cc2N1,13.0%[0.365 µM],4.6%,10.9%,2.3%,x,29.2
Cc1nc2cccc(C(=O)NCc3ccccc3)c2o1,4.7%,-1.3%,-9.8%,-12.5%,8.2%,10.1
Cc1ccccc1OCC(=O)N1N=C(C(F)(F)F)CC1(O)C(C)(C)C (stereo unspecified),u,u,u,16.4µM*,u,-10.9
COc1ccccc1NS(=O)(=O)c1cccs1,3.9%,-1.4%,16.1%,-8.2%,4.1%,15.0
CCCCCCc1cc2cc(/C(N)=N/NC(=O)c3ccncc3)c(=O)oc2cc1O,x,-21.0%,u,11.6µM*,x,-8.5
CCOC(=O)C1=C(C)OC(N)=C(C#N)C1c1ccsc1 (stereo unspecified),-26.7%[10 µM],4.0%,-6.5%,-4.7%,1.9%,9.3
CCNc1nc(=S)nc(NC(C)C)[nH]1,10µM*,6.1%,-29.6%,u,12.6µM*,7.3
COc1ccc2nc(SCc3nc(N)nc(Nc4ccccc4)n3)[nH]c2c1,30.4%,u,u,16.4µM*,-12.8%,-4.1
Cc1ccc(S(=O)(=O)NC(=O)C2(C)CCN2C(=O)CC2CCCCC2)nc1 (stereo unspecified),x,x,1.8%,0.2%,x,7.2
